Measured values reported in PubChem BioAssay AID463173 (ICCB-Longwood Screening Facility, Harvard Medical School, 2010).
About 4,300 (8.3%) of roughly 52,000 compounds were called active. No stated cut-off is given here; in the data, active means survival mostly below about 52% (no sharp cut-off); inactive means mostly above about 56%. This excerpt belongs to a sample that is enriched for actives.

system: DeltatarO mutant; experiment: growth inhibition of S. aureus wild type versus tarO mutant, primary screen, teichoic acid synthesis inhibitors, RN4220, OD600 (AID 463173); settings: OD600, 18 h, active compounds read low, screened at 18.75 µg/mL (by protocol)

SMILES	survival
Nc1nnc(CCC(CCc2nnc(N)s2)(CCc2nnc(N)s2)C(=O)c2ccccc2)s1	92% (inactive)
CN(Cc1ccco1)S(=O)(=O)c1nnc(NC(=O)c2ccccc2Cl)s1	76% (inactive)
Cc1cc2oc(C(=O)N(Cc3ccco3)Cc3ccccc3Cl)c(C)c2cc1C	43% (active)
Cc1ccccc1Cn1c2ccccc2c2cnn(CC(=O)N3CCC(C)CC3)c(=O)c21	41% (inactive)
CC1=C(c2ccc(C(C)C)cc2)S(=O)(=O)N=C1N1CCN(c2ccccc2F)CC1	85% (inactive)
CC(Sc1nc(NC(C)(C)C)nc(N(C)C)n1)C(=O)Nc1ccccc1 (stereo not given)	68% (inactive)
Fc1ccc(-n2ncc3c(N4CCC(Cc5ccccc5)CC4)ncnc32)cc1	90% (inactive)
Cc1oc2c(c1C(=O)Nc1ccc(OC(F)(F)F)cc1)C1=NCCN1C=N2	80% (inactive)
O=C1OC(C(=O)Nc2cc(C(F)(F)F)ccc2Cl)Cc2ccccc21 (stereo not given)	56% (active)
CCOc1ccc(CNC(=O)c2cc3ccccn3n2)cc1	52% (active)
CCOC(=O)c1c(-c2ccccc2)oc2ccc(OCc3ccccc3Br)cc12	38% (active)
Cc1ccn2c(Nc3ccccc3C)c(-c3cccnc3)nc2c1	81% (inactive)
Cc1ccc(C(C(=O)NC2CCCCC2)N(C)Cc2ccccc2)cc1 (stereo not given)	-3% (active)
OCC#CCSc1nc2ccccc2s1	71% (inactive)
COC(=O)c1sc2nc3ccccc3cc2c1N	93% (inactive)
COc1ccc(S(=O)(=O)N2CCC(c3nc4ccccc4s3)CC2)cc1OC	86% (inactive)
O=C(NCc1ccccc1Cl)c1ccc2oc(=O)n(Cc3ccccc3)c2c1	72% (inactive)
COc1ccc(-c2cc(C(=O)Nc3c(C)n(C)n(-c4ccccc4)c3=O)no2)cc1OC	59% (inactive)
COc1ccccc1N(CC(=O)NCCSc1ccccc1)S(=O)(=O)c1ccc(C)cc1	62% (inactive)
Cc1ccccc1C(=O)Nc1cccc(-c2nc3cccnc3s2)c1	81% (inactive)
COc1cccc2sc(NC(=O)CS(=O)(=O)c3ccc(C)cc3)nc12	101% (inactive)
COc1cccc(C(=O)NCc2nc(-c3ccccc3)no2)c1OC	43% (active)
COc1ccc(Cn2c(=O)n(-c3ccc(C)cc3)c(=O)c3c2c2cc(C)ccc2n3C)cc1	100% (inactive)
Cc1ccc2nc(-c3ccc(O)cc3)c(Nc3ccc(Cl)cc3)n2c1	59% (inactive)

SMILES	survival
COc1ccc(C)cc1NC(=O)C(Cc1ccccc1)NS(=O)(=O)c1ccc(Br)s1 (stereo not given)	131% (inactive)
COc1ccccc1CCNC(=O)C1CCN(c2nnc(C)c3c(C)n(-c4ccc(C)cc4)nc23)CC1	85% (inactive)
COc1ccc(OC)c(CNC(=O)Cn2ncc3c([nH]c4ccc(C)cc43)c2=O)c1	92% (inactive)
COc1ccc(OCC(=O)NC2CC(=O)N(c3cccc(OC)c3)C2)cc1 (stereo not given)	0% (active)
COc1cccc(/C=C(\C#N)C(=O)Nc2ccc(NC(C)=O)cc2)c1OC	89% (inactive)
CC(C)S(=O)(=O)c1oc(-c2ccc(F)cc2)nc1S(=O)(=O)c1ccccc1	33% (active)
COc1ccc(OC)c(NC(=O)Cn2c(CCC(=O)O)ccc2-c2ccccc2)c1	103% (inactive)
Cc1ccccc1NC(=O)c1c(NC(=O)C(F)(F)F)sc2c1CCCCC2	-3% (active)
Cc1ccc(CSc2nc3c([nH]c4ccccc43)c(=O)n2C)cc1	94% (inactive)
CCc1cccc(C)c1NC(=O)CCn1c(=O)c2cccn2c2ccccc21	58% (inactive)
CCn1cc2nc(SCC(=O)Nc3ccc(C)cc3)n(Cc3ccc(C)cc3)c(=O)c2n1	69% (inactive)
Cc1nc2cc(C(F)(F)F)ccc2n1C1CCN(CC(=O)N2CCCC2)CC1	109% (inactive)
CSc1ccccc1NC(=O)CSc1ncccn1	108% (inactive)
CCC(=O)N1CCc2cc(S(=O)(=O)NC(Cc3ccccc3)C(=O)Nc3ccccc3C)ccc21 (stereo not given)	118% (inactive)
COc1ccc(-c2nn(-c3ccccc3)cc2C(=O)Nc2ccccc2OC)cc1	-2% (active)
Cc1ccc(C)c(CSC2=NC(C)(C)Nc3ccccc32)c1	80% (inactive)
CCN1CCN(c2cc(C)c3cc(NC(=O)c4cccc(C(F)(F)F)c4)ccc3n2)CC1	63% (inactive)
COc1cccc(CNC(=O)c2c(C)nn(-c3cccc(C)c3)c2-n2cccc2)c1	81% (inactive)
N#Cc1c(-n2ncnc2-c2ccccc2C(F)(F)F)sc2c1CCCCC2	6% (active)
CCOc1cc(C)c(C(C)C)cc1S(=O)(=O)n1ccnc1CC	-3% (active)
CCCCCSc1nc2sc3c(c2c(=O)n1-c1ccccc1)CCN(C(C)=O)C3	77% (inactive)
COc1cccc(N2CC(NC(=O)c3ccco3)CC2=O)c1 (stereo not given)	37% (active)
O=S(=O)(c1ccc(F)cc1)N(Cc1nc(-c2ccccc2)no1)C1CCCCC1	45% (active)
Cc1ccccc1OCC(=O)Nc1ccc(S(=O)(=O)N(Cc2ccccc2)c2ccccc2)cc1	66% (inactive)

SMILES	survival
O=C(CSc1cn(CC(=O)N2CCCCC2)c2ccccc12)NCc1ccccc1	87% (inactive)
Cc1cccc(NC(=O)CN2C(=O)C(c3ccc(F)cc3)=NC23CCCCCC3)c1	87% (inactive)
O=C(O)COc1ccccc1C1Nc2ccccc2-c2nnc(SCc3ccc(Cl)cc3)nc2O1 (stereo not given)	66% (inactive)
CCOc1ccc(-c2cc(C(=O)NCc3ccc(OCC)c(OC)c3)[nH]n2)cc1	85% (inactive)
Cc1cccc(-c2c3c(nc4ncnn24)-c2ccccc2C3=O)c1	74% (inactive)
CC(C)=CC(=O)Nc1nnc(Cc2ccccc2)s1	55% (inactive)
CCCCn1c(NCc2cc(Br)ccc2O)nc2ccccc21	42% (active)
CCN(CC)CCNC(=O)Cn1nc(C)c2c(C)n(-c3ccccc3)nc2c1=O	70% (inactive)
CC1CN(C(=O)Nc2ccc(C(=O)NCCc3ccccc3Cl)cc2)c2ccccc2S1 (stereo not given)	61% (inactive)
COc1ccc(Cn2c(=O)c3cccnc3n(CC(=O)Nc3c(C)cc(C)cc3C)c2=O)cc1	87% (inactive)
COc1ccc(-c2nc3c(C#N)c[nH]n3c2NC2CCCC2)cc1	56% (inactive)
Cc1ccccc1-c1nn2c(=O)cc(CN3CCN(C(=O)c4ccccc4Br)CC3)nc2s1	116% (inactive)
CCN(CC)C(=O)Cn1c(C)c(C#N)c2ccccc21	96% (inactive)
CCN(CC)CCCNc1nc(C)nc2c1nnn2Cc1ccccc1	94% (inactive)
COc1ccc(-n2c(SCC(=O)Nc3cc(C)cc(C)c3)nc3c(oc4ccccc43)c2=O)cc1	70% (inactive)
COc1ccc(Nc2cc(C(=O)NCc3cccs3)c3ccccc3n2)cc1	131% (inactive)
O=S(=O)(NCC(c1ccco1)N1CCOCC1)c1ccc(Cl)cc1 (stereo not given)	86% (inactive)
O=C(CN(Cc1ccccc1)C(=O)Cn1nnc(-c2ccc(F)cc2)n1)NC1CCCC1	70% (inactive)
CCOc1ccc(-n2nc3ccc(NC(=O)Cc4ccccc4)cc3n2)cc1	74% (inactive)
COc1ccc(C(=O)n2nc(-c3ccc(Cl)cc3)nc2NCc2ccco2)cc1	115% (inactive)
O=C(NCCn1ccc2ccccc21)c1ccc(Cl)cc1	87% (inactive)
COC(=O)C1=CN(CCCN2CCCC2=O)C=C(C(=O)OC)C1c1cccs1	77% (inactive)
O=C(O)c1cccc(N2C(=O)c3cccnc3C2=O)c1	83% (inactive)
CCS(=O)(=O)Nc1cc(-c2cn3ccc(C)cc3n2)ccc1C	60% (inactive)

SMILES	survival
Cc1ccc(C2C=C(c3ccccc3)Nc3nc(NS(C)(=O)=O)nn32)cc1 (stereo not given)	67% (inactive)
COc1ccc(CCNC(=O)CCc2c(C)nc3c(c(C)nn3-c3ccccc3)c2C)c(OC)c1	53% (active)
Cc1ccc(-n2nc(C)c3c(C)cc(=O)n(CC(=O)NC(C)C)c32)cc1	105% (inactive)
COc1ccc(Cl)cc1NC(=O)c1cc(S(=O)(=O)N(C)Cc2ccccc2)ccc1F	74% (inactive)
CC(C)(C)C1CCc2c(sc(NC(=O)CCC(=O)O)c2C(=O)Nc2ccccc2C(F)(F)F)C1 (stereo not given)	-6% (active)
CC1=CC(C)(C)N(CC(=O)c2ccccc2)c2ccc(C)cc21	97% (inactive)
CCOC(=O)c1ccc(-c2ccc(/C=C(\C#N)c3nc4ccc(C)cc4[nH]3)o2)cc1	32% (active)
Cc1ccc(CSC2=Nc3ccccc3C3=NC(CCC(=O)NCc4cccs4)C(=O)N23)cc1 (stereo not given)	94% (inactive)
COc1cccc2c(=O)cc(C)[nH]c12	88% (inactive)
O=C(CSc1nc2c([nH]c3ccccc32)c(=O)n1-c1ccc(Cl)cc1)NC1CCCCC1	87% (inactive)
CC(C)CNS(=O)(=O)c1ccc(S(=O)(=O)N2CCCC(C(=O)NC3CCCCC3)C2)cc1 (stereo not given)	75% (inactive)
Cc1ccc(NC(=O)CSc2nc(-c3ccco3)cc(C(F)(F)F)n2)cc1C	33% (active)
Cc1ccc2nc3c(cc(C#N)c(=O)n3-c3nnc(SCc4ccc(F)cc4)s3)c(=O)n2c1	72% (inactive)
Cc1cccc(CCNC(=O)c2sc3nc4n(c(=O)c3c2C)CCCC4)c1	85% (inactive)
CC(C)CNc1ncnc2onc(-c3ccc(Cl)cc3)c12	71% (inactive)
COc1cccc(CNC(=O)c2c(O)nc3ccccn3c2=O)c1	43% (active)
O=C(O)C1C2C=CC(C2)C1C(=O)NCc1cccs1 (stereo not given)	83% (inactive)
COc1cccc2c1Oc1ncccc1N(c1ccc(C(=O)NCc3ccccc3Cl)s1)C2	91% (inactive)
O=C(Nc1cccc(-c2nc3ccccc3o2)c1)C(F)(F)F	61% (inactive)
COc1ccc(C)cc1NS(=O)(=O)c1ccc2c3c(cccc13)C(=O)N2	58% (inactive)
CCOc1ccc(CN2CCc3nc(Nc4ccc5c(c4)OCCO5)ncc3C2)cc1	89% (inactive)
N#C/C(=C\c1ccccc1F)c1nc2ccccc2c(=O)[nH]1	66% (inactive)
N#Cc1ccc(-c2cccs2)nc1SCC(=O)Nc1cccc(C(F)(F)F)c1	48% (inactive)
